This is a sample that favours compounds with a hit; in the whole collection about 19% have one here.
IL-1B inflam inh: qHTS for Inhibitors of Inflammasome Signaling: IL-1-beta AlphaLISA Primary Screen. AID 743279, 2014. activity change, % at 57.5 µM. THP-1 LPS/ATP IL-1B secretion, AlphaLISA, 16 h; hits give low values. 360,000 tested, 4.7% active; in the data active means activity change below about -50%; inconclusive means mostly about -30% to -49%
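Secreted IL-1B measured by AlphaLISA bead assay after 16 h compound exposure of THP-1 cells; compounds (final up to 57.5 uM) added 1 h before LPS (250 ng/mL) and ATP (1.25 mM) stimulation; lower signal means less secretion.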
TDP1 cell CPT: qHTS for Inhibitors of human tyrosyl-DNA phosphodiesterase 1 (TDP1): qHTS in cells in presence of CPT. chicken DT40 Tdp1-/-;hTDP1 cells + 20 nM CPT, ATP luminescence, 48 h. Potency, µM (doses to about 46.2 µM), most hits filed as inhibitors. 420,000 tested, 12% active. AID 686979, 2013; further: nearly all actives have a fitted effect of over 55% in size
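Chicken DT40 Tdp1-/- cells stably complemented with human TDP1 were seeded at 400 cells/well in medium containing 20 nM camptothecin, exposed to pin-transferred compounds, and grown at 37 °C for at least 48 hr. Viability was read as ATP luminescence.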
HepG2 viability: qHTS for Inhibitors of TGF-b: Cytotox Counterscreen | HepG2 CAGA-GFP viability, ATP luminescence, 18 h | Potency, µM (series often up to 46.1 µM), actives largely listed as cytotoxic | 410,000 tested, 0.76% active
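CellTiter-Glo luminescence gave cytotoxicity after 18 hours at 37 degrees C. The cells were HepG2 CAGA-GFP in 1% FBS DMEM, stimulated with 500 pg/mL TGF-beta after compound addition. %Activity was normalised to no-cell wells (complete cell-killing) and DMSO (no toxicity), and curves were fitted and classified.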
ASM inhibitor: Inhibitors of Secretory Acid Sphingomyelinase (S-ASM): qHTS | Sphingomyelin phosphodiesterase (Homo sapiens), P17405 | placental ASM, HMU-PC fluorogenic substrate, 60 min | Potency, µM (doses to about 57.5 µM), most hits filed as inhibitors | 340,000 tested, 0.006% active | AID 504937, 2011
Target sequence (P17405 47-631 limits assumed): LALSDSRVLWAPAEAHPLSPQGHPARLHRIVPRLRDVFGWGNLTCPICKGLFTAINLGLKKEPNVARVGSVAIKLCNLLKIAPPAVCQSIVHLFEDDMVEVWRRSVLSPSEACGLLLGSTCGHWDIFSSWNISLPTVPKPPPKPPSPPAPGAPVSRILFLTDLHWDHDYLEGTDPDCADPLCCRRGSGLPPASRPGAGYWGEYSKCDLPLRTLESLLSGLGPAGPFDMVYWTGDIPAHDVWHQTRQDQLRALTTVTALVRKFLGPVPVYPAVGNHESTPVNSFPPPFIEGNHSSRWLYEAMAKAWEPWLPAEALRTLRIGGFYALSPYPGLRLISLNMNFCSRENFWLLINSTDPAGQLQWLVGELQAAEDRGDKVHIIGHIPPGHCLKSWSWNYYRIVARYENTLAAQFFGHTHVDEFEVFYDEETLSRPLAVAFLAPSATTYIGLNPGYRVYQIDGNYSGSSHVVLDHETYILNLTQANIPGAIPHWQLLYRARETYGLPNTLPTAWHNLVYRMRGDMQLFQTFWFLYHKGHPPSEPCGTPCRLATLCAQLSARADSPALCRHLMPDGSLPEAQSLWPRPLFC
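Fluorogenic HMU-PC substrate (9 uM final) is turned over by placental ASM in 60 min at 37 C after a 10 min compound preincubation. Reaction ended by alkaline stop (pH 10), with fluorescence read at 386/447 nm.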
TDP1 cell noCPT: qHTS for Inhibitors of human tyrosyl-DNA phosphodiesterase 1 (TDP1): qHTS in cells in absence of CPT | Potency, µM (doses to about 46.2 µM), most hits filed as inhibitors | DT40 Tdp1-/- hTDP1 cells, no CPT, ATP luminescence, 48 h | 420,000 tested, 15% active; further: nearly all actives have a fitted effect of over 55% in size
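Camptothecin absent (DMSO only). Human TDP1-complemented DT40 knockout cells, 400 cells/well, 37 °C for minimum 48 hr; ATP measured via CellTiter-Glo, 30 min dark incubation, luminescence.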
TGFb SMAD3 inh: qHTS for Inhibitors of TGF-b | 410,000 tested, 1.2% active | Potency, µM (highest dose often 46.1 µM), actives largely listed as inhibitors | HepG2 CAGA-GFP TGF-b/SMAD3 reporter, GFP fluorescence, 18 h; TGF-beta stimulated, 500 pg/mL final; further: nearly all actives have a fitted effect of over 65% in size
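HEPG2 CAGA-GFP reporter cells (1000/well, DMEM with 1% FBS) received compounds, then recombinant TGF-beta at 500 pg/mL final for 18 hours at 37 degrees C. Per-cell GFP summed per well was normalised to unstimulated and stimulated DMSO controls before curve fitting.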
A number is an active result; 0 = inactive; ? = inconclusive; - = not tested or not shown; [ ] = another dose, or the depositor's remark. Unless noted, the call rests on the fitted dose curve; in most records, active means well fitted curve in the direction sought with a large enough effect; inconclusive means small, poorly fitted or top-dose-only effect, or another doubt; inactive means no such curve, though single readings can be large; an effect the other way counts as inactive or inconclusive.

SMILES	IL-1B inflam inh	TDP1 cell CPT	HepG2 viability	ASM inhibitor	TDP1 cell noCPT	TGFb SMAD3 inh
O=Nc1ccc(/C=C/c2ccnc3ccccc23)cc1	-	16µM	0	-	8.9µM	0
CCOC(=O)c1cnc(SCC(=O)Nc2sc(C)c(C)c2C#N)nc1N	0	?	0	0	?	0
Cc1ccccc1-c1cccc(CN2CCN(C)C(CCO)C2)c1 (stereo unspecified)	-54	0	0	0	0	0
O=C(O)c1ccc(NC2=C(N3CCOCC3)C(=O)c3ccccc3C2=O)cc1	0	?	0	0	?	0
Cc1ccc(C(=O)COC(=O)C2C3C=CC(C3)C2C(=O)OCC(=O)c2ccc(C)c(C)c2)cc1C (stereo unspecified)	-53.5	?	0	0	?	?
CC(C)(C)c1ccc(O)c(/C=N\O)c1	0	0	0	0	0	0
COc1ccc(N2CCN(CC(=O)NCc3ccc(Cl)cc3)CC2)cc1	0	?	0	0	?	0
Cc1ccc2c(c1)nnn2C1CCN(S(=O)(=O)c2cccc(S(=O)(=O)N(C)C)c2)CC1	0	18µM	0	0	15µM	0
O=S(=O)(N=C1C=CC(=NS(=O)(=O)c2ccccc2)c2ccccc21)c1ccccc1	0	7.3µM	0	-	6.5µM	?
C#CCNC(=O)C[C@@H]1C[C@@]2(C(=O)OCC)CCCC=C2N(Cc2ccc(Cl)cc2Cl)C1=O	0	?	-	-	?	-
COc1ccccc1-c1ccc(C(=O)N(C)CC2COCCO2)c(N2CCN(c3ccccc3F)CC2)n1 (stereo unspecified)	-	0	-	-	0	-
CC1=C(C(=O)Nc2cccnc2)C(c2ccc(Cl)cc2)n2nc(-c3ccccc3)nc2N1 (stereo unspecified)	-	16µM	0	-	?	?
CCN1CCN(c2cc(C(C)(C)C)nc3c(-c4ccccc4)c(C)nn23)CC1	?	?	0	0	18µM	0
Cc1ccc(S(=O)(=O)c2c(N)n(CCC(C)C)c3nc4ccccc4nc23)cc1	-62.6	?	0	0	?	?
COCCn1c(=NC(=O)/C=C/c2cccs2)sc2cc(NC(C)=O)ccc21	0	?	0	0	23µM	0
O=C(NCc1nnc2n1CCN(C(=O)c1cccc(Cl)c1)CC2)C1CC1	-	0[9.04 µM]	-	-	0	-
N#Cc1c(-c2ccccc2)cc(-c2ccc(O)cc2)nc1N	0	?	0	0	?	0
CC12c3ccccc3C(c3ccccc31)C1C(=O)N(c3cccnc3)C(=O)C12 (stereo unspecified)	0	?	0	0	15µM	0
COC(=O)[C@H](Cc1ccccc1)NC(=O)N(C)Cc1ccccc1	0	0	0	0	0	0
COc1ccc(C(=O)c2nccc3ccccc23)cc1	0	0	0	0	0	0
CCOC(=O)c1cc(C)n(CC2CCC(C(=O)Nc3ccc(OC)cc3)CC2)c1C (stereo unspecified)	-	15µM	0	-	21µM	?
Cc1ccc(S(=O)(=O)NCc2ccncc2)c(C)c1C	0	1.8µM	0	0	1.3µM	0
COc1ccc(-c2csc(-c3nc(-c4ccc(Br)s4)cs3)n2)cc1F	-	0	0	-	0	0
C[C@]12c3[nH]c4ccccc4c3CCN1C(=O)C(CC(=O)NCc1cccc(C(F)(F)F)c1)C[C@@H]2C(=O)N1CCCCC1 (stereo partly specified)	-65.7	20.6µM	0	0	14.6µM	11.2µM
COc1cccc(NC(=O)C2(C)CCN2C(=O)Cc2cccc3ccccc23)c1 (stereo unspecified)	0	?	0	-	?	0
SMILES	IL-1B inflam inh	TDP1 cell CPT	HepG2 viability	ASM inhibitor	TDP1 cell noCPT	TGFb SMAD3 inh
COc1cc(/C=C/C(=O)c2ccc(Cl)s2)cc(OC)c1O	-105	?	0	?	29µM	?
O=C1Nc2ccccc2C(=O)N2c3ccccc3NC(=O)C12 (stereo unspecified)	0	0	0	-	0	0
CCOC(=O)c1c(C)nc2sc3c(=O)n(-c4ccc(C(C)=O)cc4)nnc3c2c1-c1ccc(Cl)cc1	0	?	0	0	16.4µM	?
Cc1ccnc2cc(Cl)cc(Cl)c12	-	0	0	-	0	0
Cc1ccc(CNC(=O)CNS(=O)(=O)c2ccc(Br)s2)cc1	0	0	0	0	0	0
Cc1cccc(NC(=O)CSc2nc(C3CC3)nc3ccccc23)c1	0	?	0	0	?	0
Cc1nc2c(-c3ccc(F)cc3)c(C)nn2c(C)c1CCC(=O)NCc1cccc(Cl)c1	-	?	0	-	?	0
COc1cc2c(cc1NC(=O)C(C)OC(=O)c1ccc(S(=O)(=O)Nc3ccccc3Cl)cc1)oc1ccccc12 (stereo unspecified)	0	23µM	0	0	18µM	0
CCOC(=O)c1ccc(N=c2sc(C(=O)OC)cc(=O)n2Cc2ccc3c(c2)OCO3)cc1	0	6.5µM	0	0	6.5µM	0
N#Cc1ccccc1COC(=O)c1cccc(S(=O)(=O)N2CCCC2)c1	0	0	0	0	0	0
O=C(Nc1cccc(F)c1)c1cccnc1NCCc1ccccc1	-60	?	0	0	?	?
Cc1cccc(N2CCC(N=CN(C)C)=N2)c1	0	0	0	0	0	0
COc1cc2c(cc1OC)[C@@H]1Cc3cc4c(cc3[C@H](C2)N1C)OCO4	0	0	0	0	0	0
O=C(CSc1nc(C2CC2)nc2ccccc12)N1c2ccccc2Sc2ccc(C(F)(F)F)cc21	?	8.2µM	0	?	23µM	0
COc1cc(OC)nc(-n2ncc(Br)c(Br)c2=O)n1	-96	0.65µM	11µM	0	0.82µM	3.5µM
COc1ccc(C(=O)Oc2ccc(C3NC(=O)c4c(sc5c4CCN(C)C5)N3)cc2OC)cc1 (stereo unspecified)	-	?	0	-	16µM	0
Cc1ccc(S(=O)(=O)Nc2ccc(N3CCOCC3)cc2)cc1	0	0	0	0	0	0
CCCNc1ccc(S(=O)(=O)N(CC)CC)cn1	0	16µM	0	0	0	0
O=C(Nc1cc([N+](=O)[O-])ccc1O)c1cccc(NC(=O)c2ccco2)c1	0	0	0	0	0	0
CCN1C(N(C)CCc2cccs2)=N[C@@H](c2ccccc2)C(C(=O)OC)=C1C	0	?	0	0	?	0
COc1ccccc1NC(=O)CCNC(=O)C1CCN(S(=O)(=O)c2ccccc2)CC1	0	0	0	-	0	0
CN(C)S(=O)(=O)c1cccc(NC(=S)NCCCn2ccnc2)c1	0	0	0	0	0	0
COc1ccccc1CNC(=O)CC1N=C2c3ccccc3N=C(SCC(=O)Nc3ccc(F)cc3)N2C1=O (stereo unspecified)	-	26µM	0	-	?	0

Assay outcomes from PubChem.
